Pf Dd2 inh – inhibitors of Plasmodium falciparum Dd2 growth; P. falciparum Dd2 growth, SYBR Green, 72 h; Potency, µM (titrated, usually from 28.9 µM), inactives show at the top dose activity, negative = inhibition, actives largely listed as inhibitors; hit rate 4.3% among 120,000; AID 1347417; active = well fitted inhibition curve with a large enough effect;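 also: plate controls were DMSO vehicle for no effect and reference drug for full effect; nearly all actives have a fitted effect of over 65% in size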
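Infected erythrocytes (Dd2, 0.3% parasitemia, 2.5% hematocrit final) are added to compound in RPMI-1640/Albumax II medium, grown 72 h at 37C in low oxygen, then lysed with saponin/Triton-X containing SYBR Green and read by fluorescence.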
* marks the source's active call; other numbers are inactive results; i = inactive; ! = not confirmed by another sample; [ ] = remark or other dose. Only a selection was taken, and hits are over-represented in it overall. Potency is read from the fitted curve at half-maximal effect.

SMILES	Pf Dd2 inh
COc1cccc(N2C(=O)NC(=NC3CCCCC3)C23CCN([S+](C)(=O)[O-])C3)c1 (configuration not stated)	8.9%
COCC(=O)N[C@@H]1CN(Cc2ccccc2C(F)(F)F)C[C@H]1CO	12.8%
O=C(Nc1cccc(F)c1)N1CCOc2ccc(CN3CCc4ccccc4C3)cc2C1	2µM*
CCOC(=O)C1CCN(C(=O)Cn2ncc3c4ccccc4n(Cc4ccccc4F)c3c2=O)CC1	-15.2%
COc1ccc(S(=O)(=O)c2c(Nc3cccc(C)c3C)sc(C(=O)c3ccccc3)c2N)cc1	10µM*
CN(C)C[C@@H]1CN(c2ccncn2)C[C@H]1NC(=O)c1cccn1C	-20.2%
O=C(Nc1ccc(-c2nnc3n2CCCC3)cc1)C1CC1	13.1%
COc1ccc(C(=O)N2C[C@@H]3OCC(=O)N(Cc4cccnc4)[C@@H]3C2)cc1	10.3%[44.1 µM]
Cc1nc([C@@H]2CN(C(=O)CCc3c(C)noc3C)C[C@H]2C(N)=O)n[nH]1	i
Cc1ccc(OCCSc2nnc(-c3cccs3)o2)cc1	11.2µM*
Cn1nnnc1C1CCCN(C(=O)NCc2ccccc2)C1 (configuration not stated)	-8.3%
COc1ccccc1C(=O)Nc1ccc([C@@H](O)[C@H]2COCC(=O)N2Cc2ccc(F)cc2)cc1	-25.0%
COc1ccc(-c2cnc([C@@H]3COCCN3Cc3ccncc3)[nH]2)cc1	i
COCCNC(=O)c1cc(C2CC2)nc2c1c(C1CCCN1)nn2C (configuration not stated)	-4.7%
CCNC(=O)c1cc2n(n1)CC(c1ccc(Br)cc1)OC2 (configuration not stated)	i
COc1cc(CN2CCc3nc(N4CCN(C)CC4)[nH]c(=O)c3CC2)cc(OC)c1OC	i[5.79 µM]
O=C(Cc1c[nH]c2ncc(-c3cn[nH]c3)cc12)NCc1cccnc1	11.2µM*
COc1ccc(N2CC(C(=O)N(C)CCc3noc(C)n3)CC2=O)cc1Cl (configuration not stated)	4.3%
O=C(Nc1ccc(Cl)cc1Cl)c1cccn2cncc12	12.6µM*
COc1ccc2c(c1)-c1nc(NC(=O)c3cccc(Br)c3)sc1CC2	10µM*
N#Cc1ccc(C(=O)N2CCCCCCNC(=O)[C@@H]3C[C@@H](c4nc(Cc5ccccc5)no4)C[C@@H]32)cc1	11.2µM*
CC(C)N1C[C@H](C(=O)N2CCC(Cc3ccccc3)CC2)[C@H](C(=O)O)C1	-11.6%
CC(=O)Nc1cccc2nc(CN3CCN(C(C)C)C(CCO)C3)ccc12 (configuration not stated)	-16.2%
CCCCc1c(C)nc2c(-c3ccc(Cl)cc3)c(C)[nH]n2c1=O	-18.5%
COc1cc(OC)c(NC(=O)C2CCN(S(=O)(=O)c3c(C)noc3/C=C/c3c(C)cc(C)cc3C)CC2)cc1Cl	i
SMILES	Pf Dd2 inh
Cc1cnc(CN2CC3(CCCN(c4ccc(C#N)cn4)C3)CCC2=O)cn1 (configuration not stated)	-20.4%
Fc1ccccc1-c1noc(NCCc2ccc(Cl)cc2)n1	i
Cc1nnc(N2CCC(C(=O)NC(C)C)CC2)c2nn(-c3ccccc3)c(C)c12	8.6%
O=C(c1nccc2ccccc12)N1CCC2(CC1)NCCc1c2[nH]c2ccccc12	3.98µM*
COc1ccc(NC(=O)N2CCC(Oc3ncccc3C(=O)N3CCOCC3)C2)cc1F (configuration not stated)	26.7%
COC1CCN(C(=O)c2ccnc(-c3nnc4ccc(N(C)c5ccccc5)nn34)c2)CC1	i
CCCc1cc(C(=O)N2C[C@@H](c3ccc(F)cc3)[C@@H]3[C@H]2C2CCN3CC2)n[nH]1	-13.4%
Cc1cc(C)c(CNC(=O)c2cc(-c3ccc(CN(C)C)cc3)cc3ncn(C)c23)c(=O)[nH]1	-17.9%
Cc1ccc(C)c(NC(=O)N2CC(n3cc(COc4ccccc4)nn3)C2)c1	-8.0%
Cc1ccc(Cl)cc1N1CCN(C(=O)C2CCN(S(=O)(=O)c3ccc4c(c3)oc(=O)n4C)CC2)CC1	i
CNC(=O)CCn1ncc2cc(OC3CCc4cccc(-c5cccc(F)c5)c43)ccc21 (configuration not stated)	i
CCN(CC)CCCNC(=O)c1nn(C)c2c1CSc1ccccc1-2	5.62µM*
Cn1c(CN2CCC(O)CC2)nnc1C1CCCN(C(=O)CCN)C1 (configuration not stated)	-10.0%
COCc1noc(-c2ccc(N(C)CC3CC(=O)N(C(C)(C)C)C3)nc2)n1 (configuration not stated)	-13.8%
CN(C)c1nc2c(c(=O)[nH]1)CCN(Cc1ccc(Cl)cc1)CC2	-3.8%[5.79 µM]
COc1cccc(C(=O)N2CCC(N3C[C@H](O)C[C@H]3C(=O)N3CCc4ccccc43)CC2)c1	2.51µM*
C/C=C/CC(=O)N1CCC(Oc2ccccc2OC)(C(=O)O)CC1	-8.5%
Cc1cc(C)cc(-n2c(-c3ccccc3)c(C)n3c4c(=O)n(C)c(=O)n(C)c4nc23)c1	20.9%
COc1ccc(OC)c(CNC(=O)C2CCCCC(=O)N2)c1 (configuration not stated)	-14.0%
CNC(=O)[C@@H]1CN(C(=O)Cc2cccc(Cl)c2)C[C@H]1CO	-4.1%
Cc1nn(C)c(C)c1S(=O)(=O)N(CC(=O)NCCc1ccc(Cl)cc1)c1ccc(C(C)C)cc1	11.2µM*
CCCn1c2ccccc2c2cnn(CC(=O)N3CCN(c4ccccc4F)CC3)c(=O)c21	i
CNC(=O)[C@H]1C[C@H](Oc2ccccc2)CN1C(=O)NCCc1ccccc1	-6.7%
Cc1ccc(-n2c(C3CCN(C(=O)c4cc(C)ccc4C)CC3)n[nH]c2=O)cc1	-6.4%
C=CCN1CC(C(=O)N2CCn3nc(Cc4ccccc4)cc3C2)CC1=O (configuration not stated)	-0.1%
SMILES	Pf Dd2 inh
Cc1cn2nc(C(=O)NCc3ccc(C(C)C)cc3)cc2c(N2CCCC2)n1	i
COc1cc(NC(=O)CCC2CCN(C(=O)c3ccccc3)CC2)cc(OC)c1	i
CN(Cc1cn(-c2ccccc2)nn1)Cc1cnc2ccccn12	-0.2%
Cc1ccccc1-c1cccc(CCOc2cnc3c(ccn3CC(=O)O)c2)c1	i
O=C(c1ccccc1)N1CCc2c(n(Cc3ccccc3)n(-c3ccccc3)c2=O)C1	-1.1%[44.1 µM]
COc1cccc(C(=O)N2C(C(=O)N3CCC(C(N)=O)CC3)COC23CCC(C)CC3)c1 (configuration not stated)	4.4%
CC1=C[C@@H](CNC(=O)c2ccccc2)[C@H](C(C)C)C[C@H]1CC(=O)N1CCCC1	11.2µM*
COCCCN(CCC(=O)NCc1ccc2c(c1)OCO2)C(=O)c1cc(C)oc1C	i
COc1ccc(CNCC2(COc3cccnc3)C[C@@H](O)[C@@H](O)C2)cc1 (some centres not stated)	-16.7%[44.1 µM]
O=C(Nc1ccc([C@H]2OCC(=O)N(Cc3ccc(F)cc3)[C@@H]2CO)cc1)c1ccco1	i
